Out of some 220,000 compounds screened, about 2,000 (0.91%) were called active. Roughly 2% stayed inconclusive and do not appear here. The list is a sample of the results. Potency and affinity values are given separately. Unmarked numbers belong to inactive results. No stated cut-off is given here; in the data, inconclusive means inhibition above about 80% without an active follow-up result; inactive means below that; test concentration not stated here.

The assay can be described thus: M. tuberculosis H37Rv growth inhibitors, H37Rv strain (AID 1626).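 Further: bacteria incubated seven days before Alamar blue readout; 0% = bacteria only wells and 100% = bacteria with antibiotic wells.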 The following applies: hits give high values, concentration not given here.
A word on the inhibition: it is the relative decrease from the control value, in per cent. Turning to `CCOC(=O)C1CCCN(C(=O)c2cccc(NC(=O)C(CC)CC)c2)C1` (stereo not drawn), the inhibition is -1.45%. Regarding `CCCCCOc1ccc(C)cc1CN(CCCl)CCCl`, the inhibition is 5.72%. The value for `CCOC(=O)CNc1c(N2CCN(c3ccccn3)CC2)c(=O)c1=O` was 0.74%; that for `COCCn1c(C)cc(C(=O)COC(=O)c2ccc3c(c2)NC(=O)CS3)c1C` was 3.82%. For the compound `N#C/C(=C\c1cn[nH]c1-c1ccc(Cl)cc1)C(=O)NC1CC1`, the inhibition was 9.87%. Consider `CCOC(=O)COc1cc(=O)n(CC)c2ccccc12`, for which the inhibition was 7.42%.

For `COc1ccc(/C=C/C(=O)Nc2cc(C)nn2-c2nc3ccccc3[nH]2)cc1`, the inhibition is 11.4%. In the case of `CCOC(=O)C(=O)Nc1cc(C)nn1-c1nc2ccccc2[nH]1` it was -8.84%. The value for `Cc1cc(NC(=O)/C=C/c2ccc(F)cc2)n(-c2nc3ccccc3[nH]2)n1` was 13.6%; that for `Cc1cc(NC(=O)C2CCC2)n(-c2ccccn2)n1` was 2.03%. Regarding `COC(C[C@@H]1O[C@H]1[C@H](O)[C@@H](C)OCc1ccccc1)OC`, the inhibition is -4.16%.

For `CCn1c2ccccc2c2nnc(NN)nc21`, the inhibition is -7.42%. In the case of `O=C(/C(C=Nc1cccc(C(F)(F)F)c1)=C(/O)c1ccco1)C(F)(F)F`, the inhibition was 0.06%.

As for `Cc1nn(C)c(C)c1NC(=O)CCl`, the inhibition is -7.2%. Turning to `CCn1c(SCC(=O)N=Nc2c(O)[nH]c3ccccc23)nnc1-c1ccc(C(C)(C)C)cc1`, the inhibition was -1.76%. With `Cc1[nH]c2ccc(F)cc2c1CCNC(=O)C1CCCCC1C(=O)OCC(F)(F)F` (stereo not drawn), the inhibition is 2.82%. The value for `O=C(NCc1ccccc1)c1ccc(Br)cc1` was -2.09%; that for `Cc1[nH]n(-c2ccccc2)c(=O)c1N=Nc1ccccc1` was 3.96%. The value for `Cc1ccccc1N=Nc1c(C)[nH]n(-c2ccccc2)c1=O` was -1.01%; that for `Cc1[nH]n(-c2ccccc2)c(=O)c1N=Nc1ccc2c(c1)OCCO2` was -5.08%; that for `Cc1[nH]n(-c2ccccc2)c(=O)c1N=Nc1ccccc1O` was 5.76%. The value for `Cc1nnc(NC(=O)CCSCCC(=O)Nc2nnc(C)s2)s1` was 1.24%; that for `COc1ccc(/C=C/C(=O)c2c(O)ccc3c(C)cc(=O)oc23)cc1` was 17.2%.

On to `O=C(COC(=O)c1ccccc1O)NCCC1=CCCCC1`, for which the inhibition was 7.1%. The value for `O=C(COC(=O)c1ccccc1Cl)NCCC1=CCCCC1` was 4.94%; that for `O=C(NCc1ccco1)C1CCN(Cc2ccc(F)cc2)CC1` was 1.23%; that for `COc1ccc(CNC(=S)Nc2cc(C)ccc2C)cc1` was 4.83%. The value for `C=CCn1c(SCC(=O)N2CCc3ccccc3C2)nc2ccccc2c1=O` was -0.56%. On to `O=C1CC(c2ccccc2Oc2cccc(Cl)c2)C(n2cncn2)C(=O)C1C1NCCc2ccccc21` (stereo not drawn), for which the inhibition is -9.29%. The value for `Cc1cc(C)c2c(n1)sc1c(N3CCN(CCO)CC3)ncnc12` was 18.8%; that for `Cc1cc(C)c2c(n1)sc1c(N3CCN(C)CC3)ncnc12` was 7.86%.

Turning to `CCc1cccc(CN2CCC(CNC(=O)Nc3ccc(Cl)cc3)CC2)c1`, the inhibition was 0.84%.

As to `Cc1ccc(NC(=O)NCC2CCN(Cc3cccc(Cl)c3)CC2)c(Cl)c1`, the inhibition was 33.5%. The value for `COCCn1c(COc2ccc(OC)cc2)nc2ccccc21` was 4.25%; that for `Cc1sc(NC(=O)C2CC(Cl)=CCC2C(=O)O)c(C#N)c1C` (stereo not drawn) was -16.1%; that for `Cc1ccc(-c2nnn(CC(=O)N(c3ccc(F)cc3)C(C(=O)NC(C)(C)C)c3ccco3)n2)o1` (stereo not drawn) was -0.26%. As for `Cc1onc(-c2c(Cl)cccc2Cl)c1C(=O)c1ccccc1`, the inhibition was -5.4%. With `Cc1ccccc1NC(NC(=O)c1cccs1)C(Cl)(Cl)Cl` (stereo not drawn), the inhibition was -3.03%. With `Cc1ccc(NC(NC(=O)c2cccs2)C(Cl)(Cl)Cl)cc1` (stereo not drawn), the inhibition was 21%. In the case of `Nc1nc(SCC(=O)Nc2ccccc2)[nH]c(=O)c1NC(=O)c1cccs1`, the inhibition is -5.6%. As to `Cc1ccc2c(CC(=O)Nc3cccc(S(=O)(=O)N4CCOCC4)c3)coc2c1`, the inhibition was 5.42%. The value for `CC(C)C(=O)NC(CC(=O)O)c1ccccc1` (stereo not drawn) was -15.2%; that for `Cc1nnc(SCC(=O)N/N=C/c2cc(Cl)c(O)c(Cl)c2)s1` was -3.34%; that for `Cc1cc(NC(=O)/C=C/c2ccccc2)no1` was -1.33%. The value for `COC(=O)c1cc(-c2ccccc2)on1` was 45%; that for `O=C(Nc1ccc(N2CCOCC2)c(Cl)c1)c1cccnc1Cl` was -3.3%. For `Cc1cccn2c(=O)c(C=NCCO)c(Nc3ccc(Cl)cc3)nc12`, the inhibition is 2.37%. With `COc1ccccc1NC(=O)c1c(C)oc2c1CCCC2`, the inhibition is -16.9%. For the compound `Cc1cc(=O)oc(C)c1C(=O)Nc1cccc2ccccc12`, the inhibition was 7.53%. Take `O=C(O)CSc1cc(C(F)(F)F)nc(-c2ccccn2)n1`: the inhibition was -6.21%. `COc1cc(C(F)(F)F)nc(-c2ccccn2)n1`: the inhibition was 6.27%. In the case of `CCN(CC)c1cc(C(F)(F)F)nc(-c2ccccn2)n1`, the inhibition is -2.81%.

`FC(F)(F)c1cc(Oc2ccccc2)nc(-c2ccccn2)n1`: the inhibition was 12.1%. Regarding `C#CCSc1cc(C(F)(F)F)nc(-c2ccccn2)n1`, the inhibition is 5.1%. In the case of `CN(C)c1cc(C(F)(F)F)nc(-c2ccccn2)n1` it was 3.02%.

As for `FC(F)C(F)(F)c1cc(-c2ccc(Cl)cc2)n[nH]1`, the inhibition is 12.2%. On to `CNc1nnc(CSc2nc(C)cc(C)n2)s1`, for which the inhibition is -5.32%. Turning to `O=C(c1cccc(C(F)(F)F)c1)C1CCCN(C(=O)CCCn2cncn2)C1` (stereo not drawn), the inhibition was 4.12%. For the compound `CN(CCCNC(=O)CSc1cc(=O)n(C)c2cc(Cl)ccc12)Cc1ccccc1`, the inhibition was 4.19%. As to `COc1ccc(NC(=O)c2noc(C(C)C)c2[N+](=O)[O-])cc1`, the inhibition was -2.72%. Consider `NS(=O)(=O)c1ccc(CNC(=S)NC2CC2)cc1`, for which the inhibition was -2.38%. In the case of `CN(Cc1ccccc1)c1ccc(N2C(=O)CCC2=O)cc1[N+](=O)[O-]` it was -1.08%; in that of `COc1ccccc1NS(=O)(=O)c1ccc(C(N)=O)cc1`, -0.48%. Take `Cc1ccc2c(c1)N(CC(=O)N1CCCCC1c1cccnc1)C(=O)CO2` (stereo not drawn): the inhibition is -4.68%.

Turning to `CCO[C@@H]1OC(C(=O)NCc2nc3ccccc3[nH]2)=C[C@H](C(C)(C)C)[C@H]1CCCO`, the inhibition is -3%.

In the case of `O=C1C(=O)c2c(C(=O)c3ccccc3)coc2-c2ccccc21`, the inhibition was 4.79%. In the case of `Cc1ccc2c3c(cccc13)-c1ccccc1C2=O` it was 10.1%.

Take `C[C@H]1COC2=C1C(=O)C(=O)c1c2ccc2c1CCCC2(C)C`: the inhibition is -2.33%. In the case of `Cc1ccc(C(=O)c2coc3c2C(=O)C(=O)c2ccccc2-3)cc1` it was -2.44%; in that of `O=C(CN1CCC(n2nnc3cc(F)ccc32)CC1)NNC(=O)c1ccccc1`, -6.09%; in that of `N#Cc1ccc(COC(=O)c2ccccn2)cc1`, 39%. In the case of `COc1cccc(NC(=O)CSc2ncnc3c2cnn3Cc2ccccc2)c1` it was -10.6%.

For the compound `NC(=S)NNC(=O)c1ccccc1Cl`, the inhibition is -8.81%. With `CC(C)(C)C(=O)Nc1nc(NC(=O)C(C)(C)C)nc(-c2ccccc2Cl)n1`, the inhibition was -0.83%. In the case of `COc1ccc(Nc2ccc(N3C(=O)CCCC3=O)cc2[N+](=O)[O-])cc1OC` it was -5.4%. In the case of `CCN1/C(=C\C(C)=O)Sc2ccc(OC)cc21` it was -5.41%. Take `CC(=O)NCCNc1ccc([N+](=O)[O-])cn1`: the inhibition is -0.44%. In the case of `CCOC(=O)N/N=C/c1cn(CCCOc2ccccc2)c2ccccc12` it was 8.89%; in that of `C/C(=N/N1CCN(Cc2cccc3ccccc23)CC1)c1ccco1`, -5.28%. The value for `c1ccc2c(c1)N1CCCN=C1N2CCN1CCCCC1` was 1.49%. As to `c1ccc2c(c1)N1CCN=C1N2CCN1CCCCC1`, the inhibition was -2.04%. As for `O=C(Nc1ccc2c(c1)OCO2)C1CCN(C(=O)c2cccs2)CC1`, the inhibition is 0.36%. Take `O=c1oc(-c2cccc(Cl)c2)nc2c1cnn2-c1ccccc1`: the inhibition is 22.1%. The value for `O=c1oc(-c2ccccc2)nc2c1cnn2-c1ccccc1` was 19.8%; that for `N#C/C(=C\c1ccc(Cl)c([N+](=O)[O-])c1)c1ccccn1` was 6.45%. The value for `CCOC(=O)c1c(NC(=O)CNCC(O)CO)sc(C)c1C` (stereo not drawn) was 4.88%; that for `O=C(Cn1cnc([N+](=O)[O-])n1)NC1CC1` was -0.97%; that for `Nc1nc(Cl)cc(Sc2ccc(F)cc2)n1` was 4.27%. The value for `Nc1nc(Cl)cc(Sc2ccc3ccccc3c2)n1` was 8.65%; that for `Cc1cc(NC(=O)CSc2nc(N)c(NC(=O)c3ccccc3)c(=O)[nH]2)no1` was -1.25%. For the compound `CCOC(=O)N1CCN(S(=O)(=O)/C=C/c2ccccc2)CC1`, the inhibition is -17.8%.

`CCOC(=O)N1CCN(C/C(C)=C/c2ccccc2)CC1`: the inhibition is -4.4%. The value for `CC(C)(C)NS(=O)(=O)c1ccc(CCC(=O)Nc2ccc3c(c2)OCCO3)cc1` was -4.02%; that for `COc1ccccc1S(=O)Cc1ccc(C(=O)O)o1` (stereo not drawn) was -6.58%. In the case of `C[C@H]1c2cccc(O)c2C(O)=C2C(=O)[C@]3(O)C(O)=C(C(N)=O)C(=O)[C@@H](N(C)C)[C@@H]3[C@@H](O)[C@@H]21` it was 63.7%; in that of `C=C1c2cccc(O)c2C(O)=C2C(=O)[C@]3(O)C(O)=C(C(N)=O)C(=O)[C@@H](N(C)C)[C@@H]3[C@@H](O)[C@H]12`, 1.79%. In the case of `CN(C)[C@@H]1C(=O)C(C(N)=O)=C(O)[C@@]2(O)C(=O)C3=C(O)c4c(O)cccc4[C@@](C)(O)[C@H]3[C@H](O)[C@@H]12` it was 11.9%; in that of `CN(C)[C@@H]1C(=O)C(C(N)=O)=C(O)[C@@]2(O)C(=O)C3=C(O)c4c(O)cccc4[C@@](C)(O)[C@H]3C[C@@H]12`, -3.76%.

The record behind these values is PubChem BioAssay AID1626 (SRMLSC, 2009).
